In the supplement of paper PMC4466140:

What was measured:
Assay in all cases: SPOT peptide array binding signal intensity (averaged, normalized) (arbitrary units (background-subtracted, floor 0; scale differs between SH3 domains)); higher = stronger binding of the SH3 domain to the peptide
[1] = molecular target: AgAbp1
Procedure, shortened: (§1)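 To measure binding, SH3 domains from four yeast species were fused to GST, expressed in E. coli BL21(DE3) and purified on glutathione Sepharose. Each domain was incubated at 10 μg/ml overnight at 4°C on cellulose membranes with synthetic 15-mer peptides whose cysteines were replaced by serines. Anti-GST antibody, an HRP anti-mouse secondary and luminol were used for detection, and images were quantified with Genespotter. Reported binding signal is normalized, background-subtracted spot intensity averaged over replicates, in arbitrary units that differ between domains.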

[2] = molecular target: AgBbc1
Procedure, shortened: as §1

[3] = molecular target: AgBem1-D1
Procedure, shortened: as §1

[4] = molecular target: AgBzz1-D1
Procedure, shortened: as §1

[5] = molecular target: AgBzz1-D2
Procedure, shortened: as §1

[6] = molecular target: AgCyk3
Procedure, shortened: as §1

[7] = molecular target: AgFus1
Procedure, shortened: as §1

[8] = molecular target: AgHof1
Procedure, shortened: as §1

[9] = molecular target: AgHse1
Procedure, shortened: as §1

[10] = molecular target: AgLsb1
Procedure, shortened: as §1

[11] = molecular target: AgLsb4
Procedure, shortened: as §1

[12] = molecular target: AgMyo5
Procedure, shortened: as §1

[13] = molecular target: AgNbp2
Procedure, shortened: as §1

[14] = molecular target: AgRvs167
Procedure, shortened: as §1

[15] = molecular target: AgSho1
Procedure, shortened: as §1

[16] = molecular target: AgSla1-D1-D2
Procedure, shortened: as §1

[17] = molecular target: AgSla1-D3
Procedure, shortened: as §1

[18] = molecular target: CaAbp1-D1
Procedure, shortened: as §1

[19] = molecular target: CaAbp1-D2
Procedure, shortened: as §1

[20] = molecular target: CaBbc1
Procedure, shortened: as §1

[21] = molecular target: CaBem1-D1
Procedure, shortened: as §1

[22] = molecular target: CaBzz1-D1
Procedure, shortened: as §1

[23] = molecular target: CaBzz1-D2
Procedure, shortened: as §1

[24] = molecular target: CaCyk3
Procedure, shortened: as §1

[25] = molecular target: CaFus1
Procedure, shortened: as §1

[26] = molecular target: CaHof1
Procedure, shortened: as §1

[27] = molecular target: CaHse1
Procedure, shortened: as §1

[28] = molecular target: CaLsb1
Procedure, shortened: as §1

[29] = molecular target: CaLsb4
Procedure, shortened: as §1

[30] = molecular target: CaMyo5
Procedure, shortened: as §1

[31] = molecular target: CaNbp2
Procedure, shortened: as §1

[32] = molecular target: CaRvs167
Procedure, shortened: as §1

[33] = molecular target: CaRvs167-3
Procedure, shortened: as §1

[34] = molecular target: CaSho1
Procedure, shortened: as §1

[35] = molecular target: CaSla1-D1-D2
Procedure, shortened: as §1

[36] = molecular target: CaSla1-D3
Procedure, shortened: as §1

[37] = molecular target: ScAbp1
Procedure, shortened: as §1

[38] = molecular target: ScBbc1
Procedure, shortened: as §1

[39] = molecular target: ScBem1-D1
Procedure, shortened: as §1

[40] = molecular target: ScBzz1-D1
Procedure, shortened: as §1

[41] = molecular target: ScBzz1-D2
Procedure, shortened: as §1

[42] = molecular target: ScCyk3
Procedure, shortened: as §1

[43] = molecular target: ScFus1
Procedure, shortened: as §1

[44] = molecular target: ScHof1
Procedure, shortened: as §1

[45] = molecular target: ScHse1
Procedure, shortened: as §1

[46] = molecular target: ScLsb1
Procedure, shortened: as §1

[47] = molecular target: ScLsb2
Procedure, shortened: as §1

[48] = molecular target: ScLsb3
Procedure, shortened: as §1

[49] = molecular target: ScLsb4
Procedure, shortened: as §1

[50] = molecular target: ScMyo3
Procedure, shortened: as §1

[51] = molecular target: ScMyo5
Procedure, shortened: as §1

[52] = molecular target: ScNbp2
Procedure, shortened: as §1

[53] = molecular target: ScPex13
Procedure, shortened: as §1

[54] = molecular target: ScRvs167
Procedure, shortened: as §1

[55] = molecular target: ScSho1
Procedure, shortened: as §1

[56] = molecular target: ScSla1-D1-D2
Procedure, shortened: as §1

[57] = molecular target: ScSla1-D3
Procedure, shortened: as §1

[58] = molecular target: SpAbp1-D1
Procedure, shortened: as §1

[59] = molecular target: SpBbc1
Procedure, shortened: as §1

[60] = molecular target: SpBzz1-D1
Procedure, shortened: as §1

[61] = molecular target: SpBzz1-D2
Procedure, shortened: as §1

[62] = molecular target: SpCyk3
Procedure, shortened: as §1

[63] = molecular target: SpHof1
Procedure, shortened: as §1

[64] = molecular target: SpHof1-2
Procedure, shortened: as §1

[65] = molecular target: SpHof1-3
Procedure, shortened: as §1

[66] = molecular target: SpHse1
Procedure, shortened: as §1

[67] = molecular target: SpLsb1
Procedure, shortened: as §1

[68] = molecular target: SpLsb4
Procedure, shortened: as §1

[69] = molecular target: SpMyo1
Procedure, shortened: as §1

[70] = molecular target: SpNbp2
Procedure, shortened: as §1

[71] = molecular target: SpPex13
Procedure, shortened: as §1

[72] = molecular target: SpRvs167
Procedure, shortened: as §1

[73] = molecular target: SpSla1-D1-D2
Procedure, shortened: as §1

[74] = molecular target: SpSla1-D3
Procedure, shortened: as §1

Q: LKQRFFLMFPKSIIW was tested. Which “SPOT peptide array binding signal intensity” value [1] did it give?
A: The value was 4.

Q: And the “SPOT peptide array binding signal intensity” value [2]?
A: Its value is 6.

Q: What about the “SPOT peptide array binding signal intensity” value [3] of the same binder?
A: The value was 102.

Q: What about the “SPOT peptide array binding signal intensity” value [4] of the same binder?
A: Its value is 49.5.

Q: What about the “SPOT peptide array binding signal intensity” value [5] of the same binder?
A: Its value is 44.

Q: What about the “SPOT peptide array binding signal intensity” value [6] of the same binder?
A: Its value is 1.5.

Q: What about the “SPOT peptide array binding signal intensity” value [7] of the same binder?
A: Its value is 742.

Q: What about the “SPOT peptide array binding signal intensity” value [8] of the same binder?
A: The value was 81.5.

Q: And the “SPOT peptide array binding signal intensity” value [9]?
A: Its value is 1020.

Q: And the “SPOT peptide array binding signal intensity” value [10]?
A: The value was 0.5.

Q: What about the “SPOT peptide array binding signal intensity” value [11] of the same binder?
A: Its value is 42.5.

Q: What about the “SPOT peptide array binding signal intensity” value [12] of the same binder?
A: Its value is 0.5.

Q: And the “SPOT peptide array binding signal intensity” value [13]?
A: Its value is 146.

Q: And the “SPOT peptide array binding signal intensity” value [14]?
A: Its value is 3.67.

Q: And the “SPOT peptide array binding signal intensity” value [15]?
A: The value was 102.

Q: And the “SPOT peptide array binding signal intensity” value [16]?
A: Its value is 141.

Q: What about the “SPOT peptide array binding signal intensity” value [17] of the same binder?
A: The value was 21.

Q: What about the “SPOT peptide array binding signal intensity” value [18] of the same binder?
A: The value was 295.

Q: What about the “SPOT peptide array binding signal intensity” value [19] of the same binder?
A: Its value is 65.5.

Q: And the “SPOT peptide array binding signal intensity” value [20]?
A: The value was 17.8.

Q: And the “SPOT peptide array binding signal intensity” value [21]?
A: The value was 33.5.

Q: And the “SPOT peptide array binding signal intensity” value [22]?
A: Its value is 104.

Q: What about the “SPOT peptide array binding signal intensity” value [23] of the same binder?
A: Its value is 48.5.

Q: What about the “SPOT peptide array binding signal intensity” value [24] of the same binder?
A: Its value is 5.

Q: What about the “SPOT peptide array binding signal intensity” value [25] of the same binder?
A: The value was 4200.

Q: What about the “SPOT peptide array binding signal intensity” value [26] of the same binder?
A: The value was 0.5.

Q: What about the “SPOT peptide array binding signal intensity” value [27] of the same binder?
A: The value was 121.

Q: What about the “SPOT peptide array binding signal intensity” value [28] of the same binder?
A: The value was 1.5.

Q: And the “SPOT peptide array binding signal intensity” value [29]?
A: The value was 42.

Q: What about the “SPOT peptide array binding signal intensity” value [30] of the same binder?
A: The value was 35.

Q: And the “SPOT peptide array binding signal intensity” value [31]?
A: Its value is 676.

Q: What about the “SPOT peptide array binding signal intensity” value [32] of the same binder?
A: Its value is 89.2.

Q: What about the “SPOT peptide array binding signal intensity” value [33] of the same binder?
A: The value was 520.

Q: What about the “SPOT peptide array binding signal intensity” value [34] of the same binder?
A: The value was 484.

Q: What about the “SPOT peptide array binding signal intensity” value [35] of the same binder?
A: Its value is 84.5.

Q: What about the “SPOT peptide array binding signal intensity” value [36] of the same binder?
A: The value was 257.

Q: And the “SPOT peptide array binding signal intensity” value [37]?
A: Its value is 48.

Q: And the “SPOT peptide array binding signal intensity” value [38]?
A: Its value is 4.5.

Q: What about the “SPOT peptide array binding signal intensity” value [39] of the same binder?
A: Its value is 69.

Q: And the “SPOT peptide array binding signal intensity” value [40]?
A: Its value is 42.

Q: What about the “SPOT peptide array binding signal intensity” value [41] of the same binder?
A: The value was 150.

Q: What about the “SPOT peptide array binding signal intensity” value [42] of the same binder?
A: The value was 124.

Q: And the “SPOT peptide array binding signal intensity” value [43]?
A: Its value is 819.

Q: And the “SPOT peptide array binding signal intensity” value [44]?
A: Its value is 1.5.

Q: And the “SPOT peptide array binding signal intensity” value [45]?
A: The value was 1580.

Q: What about the “SPOT peptide array binding signal intensity” value [46] of the same binder?
A: Its value is 1.

Q: And the “SPOT peptide array binding signal intensity” value [47]?
A: Its value is no more than 0.

Q: What about the “SPOT peptide array binding signal intensity” value [48] of the same binder?
A: The value was 33.

Q: And the “SPOT peptide array binding signal intensity” value [49]?
A: The value was 14.5.

Q: And the “SPOT peptide array binding signal intensity” value [50]?
A: Its value is no more than 0.

Q: What about the “SPOT peptide array binding signal intensity” value [51] of the same binder?
A: The value was 4.

Q: And the “SPOT peptide array binding signal intensity” value [52]?
A: The value was 252.

Q: What about the “SPOT peptide array binding signal intensity” value [53] of the same binder?
A: Its value is 15.5.

Q: And the “SPOT peptide array binding signal intensity” value [54]?
A: The value was 14.5.

Q: And the “SPOT peptide array binding signal intensity” value [55]?
A: Its value is 1060.

Q: What about the “SPOT peptide array binding signal intensity” value [56] of the same binder?
A: The value was 91.5.

Q: What about the “SPOT peptide array binding signal intensity” value [57] of the same binder?
A: The value was 132.

Q: What about the “SPOT peptide array binding signal intensity” value [58] of the same binder?
A: The value was 69.

Q: What about the “SPOT peptide array binding signal intensity” value [59] of the same binder?
A: Its value is no more than 0.

Q: And the “SPOT peptide array binding signal intensity” value [60]?
A: Its value is 103.

Q: What about the “SPOT peptide array binding signal intensity” value [61] of the same binder?
A: Its value is 0.5.

Q: What about the “SPOT peptide array binding signal intensity” value [62] of the same binder?
A: Its value is 9.

Q: What about the “SPOT peptide array binding signal intensity” value [63] of the same binder?
A: Its value is 236.

Q: And the “SPOT peptide array binding signal intensity” value [64]?
A: Its value is 36.5.

Q: And the “SPOT peptide array binding signal intensity” value [65]?
A: The value was 748.

Q: What about the “SPOT peptide array binding signal intensity” value [66] of the same binder?
A: The value was 972.

Q: What about the “SPOT peptide array binding signal intensity” value [67] of the same binder?
A: Its value is no more than 0.

Q: And the “SPOT peptide array binding signal intensity” value [68]?
A: Its value is 38.5.

Q: What about the “SPOT peptide array binding signal intensity” value [69] of the same binder?
A: Its value is 3.5.

Q: What about the “SPOT peptide array binding signal intensity” value [70] of the same binder?
A: Its value is 515.

Q: What about the “SPOT peptide array binding signal intensity” value [71] of the same binder?
A: Its value is 86.

Q: And the “SPOT peptide array binding signal intensity” value [72]?
A: The value was 14.3.

Q: What about the “SPOT peptide array binding signal intensity” value [73] of the same binder?
A: Its value is no more than 0.

Q: And the “SPOT peptide array binding signal intensity” value [74]?
A: The value was 39.
